From PubChem
hgDAF12 agonist: activates the H. glycines DAF-12 receptor ligand-binding domain. HEK293 GAL4-hgDAF12 UAS-luciferase reporter, agonist luminescence; normalized to butyrate control. activation, % at 6.8 µM. actives 1.8% (n = 370,000). AID 687014;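 active means activation above a cutoff set at the mean of all screened compounds plus 3 SD, cut at about 10% in these data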;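 further: 0% = DMSO wells and 100% = sodium butyrate wells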
ssDAF12 agonist: activates DAF-12 receptor from parasite S. stercoralis. HEK293 ssDAF-12/GRIP1 lit1-tk-luc reporter, luminescence; % of 3 µM dafachronic acid response. activation, % at 6.8 µM. actives 1% (n = 370,000);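 active means activation above the mean over all tested compounds plus 3 SD, cut at about 0.9% in these data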;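 further: 0% = DMSO-only wells and 100% = 3 µM delta7-dafachronic acid wells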
hcDAF12 agonist: H. contortus DAF-12 activation, primary screen | HEK293 hcDAF-12 lit1-tk-luc reporter, luminescence; 0% DMSO, 100% Δ7-dafachronic acid | activation, % at 6.8 µM | actives 1.4% (n = 370,000);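 active means activation above the mean of all tested compounds plus 3 SD, cut at about 5.5% in these data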;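 further: 100% = response to 3 µM Δ7-dafachronic acid high control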
SMARCA2 act: activators of SMARCA2 function; activation, % at 9.1 µM; actives 1% (n = 370,000); MG213 cells, MMTV-luciferase reporter, dexamethasone, overnight; AID 652017; in the data active means activation above about 7.8%;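 further: 0% = vehicle wells and 100% = reference activator wells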
DAX1 inh-1: inhibits human nuclear receptor DAX1 | P51843 | HEK293 Gal4-DAX1 luciferase reporter, luminescence | inhibition, % at 6.75 µM | actives 0.99% (n = 340,000);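 active means inhibition above the mean over all tested compounds plus 3 SD, cut at about 4.2% in these data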;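 further: 0% = DAX1-transfected cells with DMSO and 100% = empty-vector control cells with DMSO; inhibition shows as a rise in luminescence from relieved DAX1 repression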
Target sequence (P51843 207-470 limits assumed): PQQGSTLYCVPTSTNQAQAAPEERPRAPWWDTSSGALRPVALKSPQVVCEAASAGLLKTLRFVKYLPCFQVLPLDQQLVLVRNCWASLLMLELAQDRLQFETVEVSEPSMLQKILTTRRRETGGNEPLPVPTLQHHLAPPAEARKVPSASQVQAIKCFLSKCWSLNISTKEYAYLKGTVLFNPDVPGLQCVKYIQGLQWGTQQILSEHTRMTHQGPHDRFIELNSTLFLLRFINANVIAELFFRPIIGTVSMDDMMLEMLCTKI
DAX1 inh-2: DAX1 (NR0B1) inhibition, primary screen. HEK293T StAR-luciferase reporter, SF-1/DAX-1 repression relief. inhibition, % at 6.8 µM. actives 1.1% (n = 370,000). AID 652010;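 active means inhibition above the mean over all tested compounds plus 3 SD, cut at about 3.6% in these data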;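 further: 0% = DAX-1 cells with DMSO and 100% = cells lacking DAX-1 with DMSO; higher inhibition means more luminescence from relief of DAX-1 repression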
LXR ag: counter-screen for hcDAF-12 agonists: agonists of human LXR-beta; shares compounds with hcDAF12 agonist; HEK293 Gal4-LXR tk-luc reporter, luminescence, 24 h; normalized: DMSO 0%, positive control 100%; activation, % at 6.8 µM; 3,400 tested, under 10 active; AID 743027;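 active means mean percent activation of the reporter above a cutoff set as the average over tested compounds plus their standard deviation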
Target sequence (P55055 whole entry, looked up, the tested form may be a part): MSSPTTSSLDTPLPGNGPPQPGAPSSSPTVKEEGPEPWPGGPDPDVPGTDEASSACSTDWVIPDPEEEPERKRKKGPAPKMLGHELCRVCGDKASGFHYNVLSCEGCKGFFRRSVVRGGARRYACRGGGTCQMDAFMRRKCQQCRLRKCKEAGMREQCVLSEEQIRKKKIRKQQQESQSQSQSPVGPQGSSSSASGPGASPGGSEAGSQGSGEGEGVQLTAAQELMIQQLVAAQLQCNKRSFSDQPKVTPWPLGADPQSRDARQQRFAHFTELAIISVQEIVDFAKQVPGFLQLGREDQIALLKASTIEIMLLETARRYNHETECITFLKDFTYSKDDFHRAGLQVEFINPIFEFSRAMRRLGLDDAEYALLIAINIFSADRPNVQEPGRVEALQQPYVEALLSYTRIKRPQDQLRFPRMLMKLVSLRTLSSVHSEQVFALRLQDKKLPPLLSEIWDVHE
hcDAF12 ag: confirmation of H. contortus DAF-12 agonists | shares compounds with hcDAF12 agonist | HEK293 hcDAF-12 lit1-tk-luc reporter, luminescence; % of Δ7-dafachronic acid response | activation, % at 6.8 µM | actives 61% (n = 3,400) | AID 743032;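 active means mean activation across triplicate tests above the threshold derived from the earlier primary screen, cut at about 5.5% in these data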;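 further: 0% = DMSO only wells and 100% = 3 µM Δ7-dafachronic acid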
hgDAF12 conf: confirmation of H. glycines DAF-12 agonists | AID 743050 | activation, % at 6.8 µM | actives 80% (n = 3,300) | shares compounds with hgDAF12 agonist | HEK293 GAL4-hgDAF12 luciferase reporter, agonist mode; percent of butyrate response;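 active means mean activation over triplicate wells above the hit cutoff derived from the earlier primary screen, cut at about 11% in these data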;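 further: 0% = DMSO low control and 100% = 2 mM sodium butyrate high control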
LXRb DAF12 ctr: activates human LXR-beta, counter-screen for DAF-12 agonists; HEK293 Gal4-LXR luciferase reporter, 24 h; activation, % at 6.8 µM; 3,300 tested, under 10 active; shares compounds with hgDAF12 agonist;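 active means mean activation of the triplicate above a set limit carried over from the primary screen, none filed active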
Starred values were filed as active, the others as inactive; nt = not tested or not shown. The list is not random: actives were taken first. Their share in the collection is about 4.8%.

SMILES | hgDAF12 agonist | ssDAF12 agonist | hcDAF12 agonist | SMARCA2 act | DAX1 inh-1 | DAX1 inh-2 | LXR ag | hcDAF12 ag | hgDAF12 conf | LXRb DAF12 ctr
COC(=O)[C@]12C[C@H](CC(=O)NCc3cccs3)C(=O)N(CCC3=CCCCC3)C1=C[C@H](C(C)C)O[C@@H]2C1CC1 | 3 | -2 | 1 | -6 | nt | -1 | nt | nt | nt | nt
COC(=O)CSc1ccc2nnc(CCNS(=O)(=O)c3ccccc3)n2n1 | -1 | -1 | 0 | 3 | 3 | 0 | nt | nt | nt | nt
CCCCCCCCNC(=O)C1CSCCS(=O)(=O)N1Cc1ccc(OC)cc1 (configuration not stated) | -1 | -2 | 3 | -1 | nt | 0 | nt | nt | nt | nt
Cc1ccc(C(=O)Nc2ccccc2Cl)cc1 | 13* | 1.2* | 12* | 5 | 7.1* | 3 | 2 | 7.3* | 16* | 1
COC(=O)c1sccc1N/N=C/c1cccc(OC)c1O | 19* | 1.3* | 12* | 3 | -2 | 3 | 2 | 9.0* | 25* | 1
CCOC(=O)c1csc(-c2sccc2Br)n1 | 16* | 0.9* | 7.0* | 5 | 3 | 3 | 1 | 5.8* | 16* | 1
C[C@H]1[C@@H](OC(=O)N2CCN(c3ccccc3)CC2)CC[C@@]23CCCN2C(=O)CCC[C@@H]13 | -2 | -2 | 0 | nt | nt | nt | nt | nt | nt | nt
CC(C)(C)c1ccc(C(=O)Nc2cc(Cl)c(Cl)cc2C(=O)O)cc1 | -2 | -2 | 2 | nt | nt | nt | nt | nt | nt | nt
O=[N+]([O-])c1ccc(OC[C@@H](O)CN2CCC(C(O)(c3ccccc3)c3ccccc3)CC2)c(Cl)c1 | 0 | -1 | -1 | -2 | nt | 0 | nt | nt | nt | nt
COc1ccc(-c2cc(C(=O)N3CCN(C(c4ccccc4)c4ccccc4)CC3)no2)cc1 | nt | nt | nt | nt | 0 | nt | nt | nt | nt | nt
Cc1ccccc1NC(=O)[C@H]1CC(=O)O[C@@H]1c1ccccc1 | 2 | -2 | -1 | -2 | nt | 0 | nt | nt | nt | nt
Cc1c(OCC(=O)N[C@@H](Cc2ccccc2)C(=O)O)ccc2c3c(c(=O)oc12)CCC3 | 0 | -1 | -2 | 1 | 2 | 0 | nt | nt | nt | nt
Oc1[nH]c2ccccc2c1N=Nc1ccccc1F | 16* | 1 | 12* | 1 | 3 | 2 | 1 | 14* | 21* | 1
CCCCN1C(=O)C(CC(=O)NCCCN(C)C)CC(C(=O)N(CC)CC)=C1C (configuration not stated) | 1 | 0 | 0 | -3 | 1 | -1 | nt | nt | nt | nt
Nc1ccc2cc3[nH]c4cc(N)ccc4c3nc2c1 | 35* | 3.0* | 19* | -3 | -1 | -2 | 3.5* | 15* | 20* | 1
Cc1cccc(/C(N)=N/OC(=O)c2cccs2)c1 | 15* | 1.8* | 7.9* | 2 | 4 | 3 | 1 | 5.7* | 17* | 1
O=C(N/N=C/c1c[nH]c2ccccc12)c1cccs1 | 14* | 1.7* | 6.9* | 0 | nt | 1 | 1 | 6.4* | 11* | 0
CN(C)S(=O)(=O)c1ccc(N2C(=O)CC2(/C=C/c2ccccc2)C(=O)NC2CCCC2)cc1 (configuration not stated) | 4 | -1 | -2 | -2 | 0 | 0 | nt | nt | nt | nt
Cc1nc2nc(-c3ccc(F)cc3)cn2nc1C | 14* | 0 | 7.1* | 2 | 0 | 3 | 1 | 5 | 12* | 1
CC(=O)Nc1cc2nn(-c3ccccc3)nc2cc1C | 18* | 1.4* | 7.0* | 7 | -1 | 2 | 2 | 5 | 19* | 1
Cc1ccnc(N/C=C/C(=O)c2ccc(Br)cc2)c1 | 18* | 0 | 9.0* | 5 | 0 | 3 | 2 | 7.2* | 21* | 1
Cc1ccc(-c2cc(-c3ccc(C)cc3O)[nH]n2)cc1 | 19* | 2.9* | 15* | 1 | 5.1* | 3 | 2 | 10* | 22* | 1
O=[N+]([O-])c1ccccc1/C=C/c1ccc2ccccc2n1 | 16* | 2.1* | 18* | 4 | 7.1* | 2 | 2 | 12* | 20* | 1
O=C(Nc1nc2ccc(S(=O)(=O)N3CCCCC3)cc2s1)c1cccnc1 | 2 | -1 | -1 | -1 | 1 | -1 | nt | nt | nt | nt
Fc1ccccc1CSc1nnc(-c2cccnc2)o1 | 14* | 0 | 3 | 5 | 4.6* | 3 | nt | nt | 11* | 1
SMILES | hgDAF12 agonist | ssDAF12 agonist | hcDAF12 agonist | SMARCA2 act | DAX1 inh-1 | DAX1 inh-2 | LXR ag | hcDAF12 ag | hgDAF12 conf | LXRb DAF12 ctr
O=C(O)C(=O)/C(=C\c1ccccc1)c1ccc2ccccc2n1 | 17* | 3.3* | 19* | 8 | 3 | 4.5* | 1 | 16* | 22* | 1
O=C(N[C@@H](Cc1cccnc1)C(=O)N1CCC[C@H]1C(=O)NC1CCCC1)C1CC1 | 2 | -1 | -2 | 0 | nt | 1 | nt | nt | nt | nt
O=C(/C=C/Nc1ccccc1)c1ccc(Cl)cc1Cl | 15* | 1.1* | 8.0* | 5 | 4 | 3 | 1 | 5 | 26* | 1
CC(C)c1ccc(NC(=O)OC2CCC23CCC(c2ccccc2)CC3)cc1 (configuration not stated) | 3 | 0 | -1 | nt | nt | nt | nt | nt | nt | nt
Cn1c2nc3ccccc3c-2nc2ccccc21 | 16* | 0 | 8.3* | 6 | 2 | 2 | 0 | 6.7* | 15* | 0
CCC(=O)Nc1ccccc1C(=O)OCC(=O)c1ccccc1 | 16* | 1.3* | -2 | 4 | 4 | 3.7* | nt | nt | 17* | 1
O=C(CSc1nnc(-c2ccccn2)n1-c1ccccc1)Nc1ccc(OCc2ccccc2)cc1 | -1 | -1 | -2 | -8 | nt | -1 | nt | nt | nt | nt
CCN1CCCC1CNC(=O)c1ccc2c(c1)NC(=O)/C(=C\c1ccccc1Cl)S2 (configuration not stated) | -3 | -1 | 1 | 3 | 0 | 0 | nt | nt | nt | nt
COC(=O)C[C@@H]1CC[C@H]2[C@@H](COc3ccc(NC(=O)Nc4ccccc4)cc3C(=O)N2C)O1 | 1 | -1 | 1 | -2 | nt | 0 | nt | nt | nt | nt
Clc1nc2ccccc2cc1/C=N/Nc1nc2ccccc2[nH]1 | 14* | 1.7* | 9.3* | 5 | 0 | 2 | 1 | 14* | 17* | 1
O=c1c2ccccc2nnn1Cc1ccco1 | -3 | -1 | 0 | -2 | nt | -1 | nt | nt | nt | nt
CCN(CC)C(=O)CC[C@@H]1CC[C@]2(CCCN(Cc3ccncc3)C2)O1 | 1 | 0 | -2 | -3 | nt | 0 | nt | nt | nt | nt
